Screening results as filed in PubChem BioAssay.
DAX1 inh-1: NR0B1 (DAX1) inhibition; HEK293 Gal4-DAX1 luciferase reporter, luminescence; hit rate 0.99% among 340,000; P51843; inhibition, % at 6.75 µM;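 active = inhibition above the mean over all tested compounds plus 3 SD, cut at about 4.2% in these data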;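 note: 0% = DAX1-transfected cells with DMSO and 100% = empty-vector control cells with DMSO; inhibition shows as a rise in luminescence from relieved DAX1 repression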
hgDAF-12 ag: activates the H. glycines DAF-12 receptor ligand-binding domain; activation, % at 6.8 µM; hit rate 1.8% among 370,000; HEK293 GAL4-hgDAF12 UAS-luciferase reporter, agonist luminescence; normalized to butyrate control; AID 687014;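 active = activation above a cutoff set at the mean of all screened compounds plus 3 SD, cut at about 10% in these data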;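 note: 0% = DMSO wells and 100% = sodium butyrate wells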
ssDAF-12 act: activators of S. stercoralis DAF-12 nuclear receptor | hit rate 1% among 370,000 | activation, % at 6.8 µM | HEK293 ssDAF-12/GRIP1 lit1-tk-luc reporter, luminescence; % of 3 µM dafachronic acid response;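 active = activation above the mean over all tested compounds plus 3 SD, cut at about 0.9% in these data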;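 note: 0% = DMSO-only wells and 100% = 3 µM delta7-dafachronic acid wells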
Rev-erbA mod: Rev-erb alpha (human) modulation. P20393. Rev-erbα–FITC-DNA binding, fluorescence polarization, 90 min. activity, % at 10 µM. hit rate 0.79% among 370,000. AID 1259318;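 active = activity above about 14%, limit read from the data; passing the limit was not always enough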;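 note: 0% = DMSO wells with 35 nM protein and 100% = DMSO wells with 750 nM protein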
Target sequence (P20393 whole entry, looked up): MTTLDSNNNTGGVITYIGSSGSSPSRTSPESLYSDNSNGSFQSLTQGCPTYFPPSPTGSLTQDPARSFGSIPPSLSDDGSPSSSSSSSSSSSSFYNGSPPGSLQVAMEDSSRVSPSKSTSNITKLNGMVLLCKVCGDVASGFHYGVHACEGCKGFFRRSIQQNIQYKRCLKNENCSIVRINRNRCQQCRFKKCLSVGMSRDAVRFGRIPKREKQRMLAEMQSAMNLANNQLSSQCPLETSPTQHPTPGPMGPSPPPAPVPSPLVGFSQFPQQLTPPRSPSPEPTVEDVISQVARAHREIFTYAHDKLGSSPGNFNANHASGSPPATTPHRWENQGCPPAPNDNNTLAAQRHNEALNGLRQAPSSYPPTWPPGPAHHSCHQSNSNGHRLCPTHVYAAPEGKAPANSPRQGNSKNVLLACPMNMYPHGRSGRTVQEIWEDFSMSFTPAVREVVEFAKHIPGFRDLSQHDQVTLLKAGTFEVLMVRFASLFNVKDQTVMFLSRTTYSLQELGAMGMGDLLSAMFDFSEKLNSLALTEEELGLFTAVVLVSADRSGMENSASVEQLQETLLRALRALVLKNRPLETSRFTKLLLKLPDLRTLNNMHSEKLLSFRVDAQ
DAX1 inh-2: DAX1 (NR0B1) inhibition, primary screen; HEK293T StAR-luciferase reporter, SF-1/DAX-1 repression relief; inhibition, % at 6.8 µM; hit rate 1.1% among 370,000; AID 652010;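 active = inhibition above the mean over all tested compounds plus 3 SD, cut at about 3.6% in these data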;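 note: 0% = DAX-1 cells with DMSO and 100% = cells lacking DAX-1 with DMSO; higher inhibition means more luminescence from relief of DAX-1 repression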
hcDAF12 agonist: activates DAF-12 receptor from parasite H. contortus; hit rate 1.4% among 370,000; HEK293 hcDAF-12 lit1-tk-luc reporter, luminescence; 0% DMSO, 100% Δ7-dafachronic acid; activation, % at 6.8 µM;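 active = activation above the mean of all tested compounds plus 3 SD, cut at about 5.5% in these data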;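 note: 100% = response to 3 µM Δ7-dafachronic acid high control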
DAX1 conf: confirmation of human DAX1 (NR0B1) inhibitors | shares compounds with DAX1 inh-2 | HEK293T StAR-promoter luciferase reporter, SF-1/DAX-1 repression | inhibition, % at 6.8 µM | hit rate 87% among 2,400 | AID 652134;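 active = inhibition above the average of every tested compound plus 3 SD, cut at about 3.8% in these data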;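 note: 0% = DAX-1 cells with DMSO and 100% = no DAX-1 control cells with DMSO; active compounds raise luminescence by relieving repression of the StAR reporter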
SF1 AF2mut Luc: nonselective inhibitor or artifact in SF-1 mutant DAX1 counter-screen | shares compounds with DAX1 inh-2 | HEK293 StAR-luciferase, SF-1 AF2 mutant, luminescence | inhibition, % at 6.8 µM | hit rate 78% among 2,400;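 active = inhibition above the mean of all tested compounds plus 3 SD, cut at about 3% in these data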;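 note: 0% = DAX-1 transfected cells with DMSO and 100% = cells without DAX-1 with DMSO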
Active calls of the source: *; nt = no result given. In the library only some 4.8% were active in any assay of this set; here they are far more common.

SMILES	DAX1 inh-1	hgDAF-12 ag	ssDAF-12 act	Rev-erbA mod	DAX1 inh-2	hcDAF12 agonist	DAX1 conf	SF1 AF2mut Luc
OC(c1cccc(Cl)c1)c1nc(-c2ccc3c(c2)OCO3)cs1 (stereo not given)	nt	1	-1	3	0	-1	nt	nt
CC(=O)NCCC(=O)Nc1nc(-c2ccc3ccccc3c2)cs1	1	1	1	11	0	0	nt	nt
Cc1sc(N/N=C/c2cccnc2)nc1-c1ccccc1	-3	-7	-1	13	-1	-2	nt	nt
O=C(OC12CCCN(C1)/C(=C/c1cccc(Cl)c1)C2)c1ccno1 (stereo not given)	nt	3	-1	-3	0	-1	nt	nt
COc1ccc(/C=N/Nc2ccc(C(=O)O)cc2)cc1OC	1	11*	0	4	5.3*	6.1*	17*	5.8*
CCCCN1CC[C@H](C)Oc2cc(Br)ccc2S1(=O)=O	nt	-1	-1	3	0	1	nt	nt
O=C(Nc1ccc2nc3n(c(=O)c2c1)CCCCC3)c1ccccn1	2	13*	0	-8	4.8*	2	9.1*	4.7*
Cc1ccc(C)c(OCc2cc(C(=O)N3CC[C@@H]4CCCC[C@H]4C3)no2)c1	1	9	0	1	5.5*	6.5*	2	3.3*
COc1ccccc1Oc1ncnc2c1cnn2-c1ccccc1	0	12*	-1	4	4.7*	2	3	3.6*
C/C(=N\NC(=O)c1ccccc1O)c1cccs1	-1	7	-1	4	5.4*	2	5.9*	2
COc1ccc2oc(C(=O)N3CCc4ccccc43)c(C)c2c1	-2	7	1	9	11*	4	15*	5.3*
COC(=O)/C(=C\c1c[nH]c2ccccc12)NC(C)=O	1	-1	0	6	0	3	nt	nt
Cc1ccnc(NC(=O)c2ccc(S(=O)(=O)N3CCC(C)CC3)cc2)c1	2	11*	0	1	11*	4	13*	7.6*
C=CCCC(=O)N1C[C@H]2CCN(C)[C@H]2C[C@H]1c1ccccc1Br	nt	5	-1	3	1	1	nt	nt
COc1ccc2oc(C(=O)Nc3ccc(C)cn3)c(C)c2c1	3	11*	0	-1	5.0*	4	10*	6.6*
CCc1sc(C(=O)Nc2ccc3c(c2)OCO3)cc1C	0	11*	0	4	7.6*	3	9.3*	6.5*
O=C(c1ccc(C#Cc2ccccc2)cc1)N1CCC(O)CC1	nt	11*	0	2	4.9*	4	7.2*	4.1*
CCC[C@H]1[C@@H](NC(=O)c2ccc(Cl)cc2)CC[C@@]23CCCN2C(=O)CCC[C@@H]13	nt	2	-1	-4	nt	-2	nt	nt
COc1ccc(NC(=O)C2CCCC2)cc1	1	5	-1	-2	0	1	nt	nt
Cc1cccc(OCc2n[nH]c(=S)n2-c2ccccc2)c1	2	-2	-2	-3	-1	-1	nt	nt
Cc1ccc(-c2nc3cc(C)c(Br)c(C)n3c2Cc2cccc(F)c2)cc1	nt	13*	1.9*	12	5.7*	6.2*	6.2*	5.3*
Cn1c(=O)c(C(=O)COC(=O)c2cc(C(F)(F)F)nc3ccccc23)c(N)n(Cc2ccccc2)c1=O	nt	0	-1	-4	0	0	nt	nt
Cc1ccc(-c2nc(C3CCCN(S(=O)(=O)c4ccccc4)C3)no2)cc1 (stereo not given)	nt	0	-1	-1	0	-3	nt	nt
C=CCN1C(=O)[C@@H](CC(=O)NCCCN2CCCC2=O)[C@]2(C(=O)OC)CCCCC=C12	nt	0	-1	5	0	-1	nt	nt
Cc1cnc(NC(=O)CCCNC(=O)c2ccc(Cl)cc2)s1	2	5	0	-3	5.5*	4	3	3.2*
SMILES	DAX1 inh-1	hgDAF-12 ag	ssDAF-12 act	Rev-erbA mod	DAX1 inh-2	hcDAF12 agonist	DAX1 conf	SF1 AF2mut Luc
O=C(O)c1cccc(N/N=C/c2cn(-c3ccccc3)nc2-c2cccs2)c1	2	4	-1	1	6.4*	0	18*	9.2*
COC(=O)C[C@@H]1CC[C@H]2[C@H](COc3ccc(NC(=O)Nc4ccc(Cl)cc4)cc3C(=O)N2C)O1	nt	-1	-1	6	-1	-3	nt	nt
O=C(C=Cc1ccccc1)N1CCCCC1	2	5	0	-2	5.2*	3	6.2*	4.7*
O=C(CCS(=O)(=O)c1ccccc1)NC1CCCCC1	0	3	-1	-3	4.7*	0	5.8*	4.0*
C=CCNc1cccc2c1S(=O)(=O)N[C@H](CC(C)C)CO2	nt	0	-2	-6	-1	-1	nt	nt
Cc1ccn2cc(-c3ccc(NC(=O)c4ccco4)cc3)nc2c1	0	11*	0	4	5.0*	2	11*	8.6*
CC1=C(C(=O)O)N2C(=O)[C@@H](NC(=O)[C@H](N)C3=CCC=CC3)[C@@H]2SC1	nt	nt	nt	-2	nt	nt	nt	nt
O=C(N/N=C/c1cccc2ccccc12)c1cccc(F)c1	0	8	0	0	5.1*	3	2	2
O=C(CSc1ccc(-c2ccccn2)nn1)c1ccc(F)cc1	0	5	-2	-3	1	0	nt	nt
CC(=O)OC(C)OC(=O)C(C)c1ccc(-c2ccccc2)c(F)c1 (stereo not given)	nt	nt	nt	-3	nt	nt	nt	nt
Cc1cc(NC(=O)c2cccc(COc3ccc(Br)cc3)c2)no1	-3	12*	0	-1	4.5*	4	4.0*	4.6*
O=C(Nc1nnc(C2CC2)s1)C1COc2ccccc2O1 (stereo not given)	2	12*	-1	-1	5.7*	3	11*	5.5*
Cc1c(C(=O)N2CCN(Cc3ccc4c(c3)OCO4)CC2)sc2ncnc(N3CCN(c4ccccc4)CC3)c12	-5	-2	-2	14	-2	1	nt	nt
CSC(=NC#N)N1CCN(C(c2ccccc2)c2ccccc2)CC1	0	1	-1	5	-1	1	nt	nt
Cc1ccc(O)c(N=Nc2ccccc2)n1	1	12*	0	4	5.6*	4	10*	6.5*
